S1P4 antag: antagonists of human S1P4 receptor | 0.26% of 220,000 active | S1P4-expressing cells, antagonist mode, reporter read-out | inhibition, % at 4.98 µM | AID 1510 | O95977; in the data active = inhibition above about 29%;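 also: 0% = wells stimulated with agonist and 100% = vehicle wells without agonist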
Target sequence (O95977 whole entry, looked up): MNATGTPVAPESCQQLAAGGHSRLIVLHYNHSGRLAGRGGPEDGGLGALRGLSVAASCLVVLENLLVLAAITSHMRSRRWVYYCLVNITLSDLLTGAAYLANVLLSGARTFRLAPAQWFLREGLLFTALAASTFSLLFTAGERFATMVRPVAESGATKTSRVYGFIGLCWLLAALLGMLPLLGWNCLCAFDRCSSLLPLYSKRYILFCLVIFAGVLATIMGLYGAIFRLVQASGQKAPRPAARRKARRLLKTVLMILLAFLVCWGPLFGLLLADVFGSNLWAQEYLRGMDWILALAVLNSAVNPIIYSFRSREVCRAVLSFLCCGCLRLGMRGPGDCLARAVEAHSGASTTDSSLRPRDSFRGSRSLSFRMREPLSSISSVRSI
GALR2 ag: agonists of human galanin receptor 2 (GALR2). O43603. GALR2-expressing cells, agonist activation read-out. activation, % (no concentration beside the values). 0.48% of 140,000 active; in the data active = activation above about 5%, passing the limit was not always enough;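 also: 0% = vehicle buffer wells and 100% = reference agonist at full effect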
S1P4 agonist: activates the human S1P4 receptor | O95977 | S1P4-expressing cell line, agonist reporter assay | activation, % at 4.98 µM | 0.35% of 220,000 active | AID 1509; in the data active = activation above about 11%;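 also: 0% = DMSO vehicle and 100% = reference agonist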
GALR2 blocker: GALR2 (human) receptor antagonism | GALR2-expressing cells, antagonist mode | AID 828 | 0.39% of 140,000 active | O43603 | inhibition, % at 4 µM; in the data active = inhibition above about 27%;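 also: cells stimulated with galanin 1-16 at roughly its EC80; 0% = agonist challenge control and 100% = basal control without agonist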
S1P3 antagonist: blocks the human S1P3 receptor | inhibition, % at 4.98 µM | 0.27% of 170,000 active | AID 485 | Q99500 | CHO S1P3 NFAT-BLA reporter, FRET fluorescence, antagonist mode;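 active = inhibition above the plate cutoff, the mean inhibition of test wells on that plate plus 3 SD, cut at about 28% in these data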;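 also: cells challenged with S1P at its EC80 of 0.8 µM; blue over green emission ratio from cleaved BLA substrate after 4 h stimulation; 0% = S1P-stimulated wells and 100% = unstimulated DMSO-only wells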
An asterisk follows results filed as active; . = not tested or not shown. A selection: hits, their analogues and other compounds. The true share with any hit is near 1.3%.

SMILES	S1P4 antag	GALR2 ag	S1P4 agonist	GALR2 blocker	S1P3 antagonist
[O-][n+]1onc2c1CCc1c-2nn(-c2ccccc2Cl)[n+]1[O-]	12	-3	0	42*	28
CCS(=O)(=O)c1ccc2c(c1)N(S(C)(=O)=O)CC(C(=O)NCc1ccccc1OC)O2 (stereo not drawn)	-13	3	3	-10	.
CCOc1ccccc1Nc1ncnc2c1cnn2-c1ccccc1	.	.	.	.	113*
O=C(/C=C/c1ccco1)Nc1ccc(C(=O)N2CCOCC2)cc1	-8	-2	0	1	-6
CCC(=O)N1c2ccccc2-c2nnc(SC)nc2OC1c1ccc(N(C)C)cc1 (stereo not drawn)	-9	0	220*	-3	-44
COCCNC(=O)c1cc(S(=O)(=O)N2CCOCC2)ccc1SCc1cccc(OC)c1OC	-9	.	-3	.	-1
Cc1cccc(C)c1OCc1nnc(SCC(=O)Nc2nccs2)n1-c1ccccc1	-31	6.5*	-2	-7	17
CC(=O)Nc1cc(OC(C)=O)c2nonc2c1OC(C)=O	109*	0	-3	96*	54*
CN(C)c1ccnc(NCc2ccccc2)c1C#N	-14	-2	-1	-1	-17
Cn1cc(CN2CCC(CO)(CCCc3ccccc3)CC2)c(-c2ccccc2)n1	5	.	1	.	10
O=S(=O)(O)c1ccc(N2N=C(c3ccccc3)CC2c2ccccc2)cc1 (stereo not drawn)	-5	.	1	.	0
Cc1nc2ccc(NC(=O)c3cc([N+](=O)[O-])cc([N+](=O)[O-])c3Cl)cc2s1	66*	2	6	17	-1
Cc1cc(C)c2sc(NNC(=O)c3ccc(S(=O)(=O)N4CCc5ccccc5C4)cc3)nc2c1	11	7.7*	0	-1	13
Cn1c(=O)[nH]c(=O)c2cc(C(=O)c3cc(F)ccc3O)cnc21	-2	.	0	.	-9
Cc1nc(NCc2ccc3c(c2)OCO3)c2nnn(Cc3ccccc3)c2n1	-22	6.8*	0	-4	-6
NS(=O)(=O)c1ccc(N2N=C(c3ccccc3)CC2c2ccccc2)cc1 (stereo not drawn)	-10	5.4*	2	-12	-8
Fc1cccc(CN2CCN(c3nc4nonc4nc3NC3CC3)CC2)c1	-16	.	0	.	-16
Cc1nc([N+](=O)[O-])c(SCC(N)=O)n1Cc1ccccc1	4	.	1	.	-5
C/C(=N\NC(=O)c1ccncc1)c1cc2ccccc2oc1=O	-5	0	0	5	-2
CC(C)(Sc1cc(C(C)(C)C)c(O)c(C(C)(C)C)c1)Sc1cc(C(C)(C)C)c(O)c(C(C)(C)C)c1	-19	0	49*	5	-4
O=C1Nc2ccc(Cl)cc2/C1=C/C1CC=CCC1 (stereo not drawn)	-7	5.0*	0	2	2
Cc1ccc(C)n1-n1c(C)nc2sc(-c3ccccc3)cc2c1=O	8	-1	-3	2	55*
COc1cc(C(=O)NCC(=O)OCc2cc(=O)oc3c(C)c(C)ccc23)cc(OC)c1OC	-2	.	-2	.	-1
O=[N+]([O-])c1cccc(N/N=C/c2cc([N+](=O)[O-])ccc2O)c1	0	.	0	.	-16
Cc1cccn2c(=O)c3cc(C(=O)NCCN4CCOCC4)c(=N)n(CCc4ccccc4)c3nc12	-6	7.9*	9	-29	-39
SMILES	S1P4 antag	GALR2 ag	S1P4 agonist	GALR2 blocker	S1P3 antagonist
CCc1ccc(C(=O)Nc2ccc(OC)c(S(=O)(=O)N3CCOCC3)c2)cc1	1	.	0	.	-7
CN(Cc1ccccc1)C(=O)COC(=O)c1cc(NS(=O)(=O)c2cccs2)ccc1O	-10	.	1	.	-13
CCc1ccnc(NC(=O)NS(=O)(=O)c2ccc(C)cc2)c1	0	.	-1	.	6
COc1cccc2cc(-c3ccccc3)c(=O)oc12	-14	.	1	.	-21
Cc1c(Cl)ccc2c(C(=O)NC(C)c3ccncc3)cc(-c3ccncc3)nc12 (stereo not drawn)	-4	.	-3	.	3
Cc1nc2ccccc2c(=O)n1NC(=O)c1c(O)c2ccccc2n(C)c1=O	.	.	.	.	73*
COc1cccc2c1C(=O)c1c(O)c3c(c(O)c1C2=O)C[C@@](O)(C(C)=O)C[C@@H]3O[C@H]1C[C@H](N)[C@H](O)[C@H](C)O1	101*	-2	-3	98*	-2
CC/C(=N\N=C1\SC(C)C(=O)N1Cc1ccco1)c1ccccc1 (stereo not drawn)	2	-1	1	-1	-4
Cc1ccc(N2C(=O)NC(NC(=O)C3CC3)(C(F)(F)F)C2=O)cc1 (stereo not drawn)	-12	0	0	4	-13
CCOc1cc(/C=C/C(=O)O)ccc1OCc1ccccc1	-10	.	-1	.	-3
CCCC(=O)Nc1ccc(N2CCN(C(=O)c3ccccc3C)CC2)cc1	-7	-1	-3	33*	30
CCCCCCN1CC(O)=C(c2nc3ccccc3[nH]2)C1=N	-8	7.2*	1	26	30
CCOc1ccc(C(C)=O)cc1CSc1nc2nc(C)cc(C)n2n1	-5	.	0	.	3
CC(C)=CC(=O)OCC(=O)Nc1ccc(SC(F)F)cc1	-1	.	1	.	-14
COCCn1c(C)cc(/C=C2/NC(=O)N(c3ccc(Cl)cc3)C2=O)c1C	-12	7.1*	0	-8	8
COc1ccc(CC(=O)Nc2ccc(-c3noc(COc4ccccc4C)n3)cc2)cc1	-14	7.8*	0	4	8
COc1ccc(Br)cc1/C=C/C(=O)Nc1c(C)cccc1C	95*	-1	1	-4	.
COC(=O)C1=CN(C(C)C)C=C(C(=O)OC)C1c1cccc(OC)c1	-7	21*	7	3	6
CC(C)CC(C(=O)N1CCOCC1)N1Cc2ccccc2C1=O (stereo not drawn)	3	.	1	.	0
Cc1ccc2nc3c(cc(C#N)c(=O)n3CC3CCCO3)c(=O)n2c1 (stereo not drawn)	2	6.8*	2	-5	-54
Fc1ccc(N2N=C(c3cccs3)CC2c2ccccc2)cc1 (stereo not drawn)	4	.	7	.	7
N#Cc1c(N)nc2c(c1-c1ccc3c(c1)OCO3)CCc1ccccc1-2	-51	4.9*	2	-10	-6
Nc1c(C(=O)NCCN2CCOCC2)c2nc3ccccc3nc2n1CCc1ccccc1	5	8.6*	5	-20	-25
CCCCNC(=O)c1cc2c(=O)n3cccc(C)c3nc2n(Cc2ccccc2)c1=N	-11	7.7*	1	4	-1
COCc1cc(C)nc(N/N=C/c2ccc(-c3cc(C(=O)O)ccc3Cl)o2)c1C#N	-10	.	0	.	-4
CN1CCN(Cc2nc3ccccc3c(=O)n2Cc2nc(-c3ccc4ccccc4c3)cs2)CC1	7	7.7*	0	11	-8
COc1ccccc1OCCC(=O)Nc1cccc(S(=O)(=O)N2CCCCC2)c1	-1	0	1	-4	-12
O=C(CCN1CCN(CCC(=O)c2ccccc2)CC1)c1ccccc1	.	.	.	.	-57
CC(=O)c1c(C)[nH]c(C(=O)NCc2ccco2)c1C	-1	.	0	.	-14
COc1ccc(Nc2ncc3c(n2)CC(c2ccccc2)CC3=O)cc1 (stereo not drawn)	-9	-1	1	4	53*

Bioassay records: PubChem, The Scripps Research Institute Molecular Screening Center
